We go through one sequence from PMC7862700, “An all-to-all approach to the identification of sequence-specific readers for epigenetic DNA modifications on cytosine”.

Holding throughout (assay): DAPPL (digital affinity profiling via proximity ligation, sequencing); 10 mM Tris-HCl pH 7.5, 50 mM NaCl, 1 mM DTT, 4% glycerol, room temperature, 30 min; GST-TFs on glutathione beads, 16-mer random dsDNA library, 0.1% formaldehyde crosslink after washing; high values mean tight binding
One assay concerns the target T1, FEV (Homo sapiens, UniProt Q99581 1-238).
T1 sequence: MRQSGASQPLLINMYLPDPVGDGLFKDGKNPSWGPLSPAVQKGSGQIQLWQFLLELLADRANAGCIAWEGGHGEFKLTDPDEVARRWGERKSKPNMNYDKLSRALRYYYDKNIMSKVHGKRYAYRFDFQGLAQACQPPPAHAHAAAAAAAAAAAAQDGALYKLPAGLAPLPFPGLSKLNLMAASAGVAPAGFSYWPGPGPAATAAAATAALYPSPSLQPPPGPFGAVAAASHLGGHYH
Particulars: protein: recombinant; tags: N-terminal GST; dsDNA, one strand shown. The procedure, abridged: (§1)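 Binding signal is each hexamer's read frequency for a factor divided by its frequency in the tag-only sample. The factors were GST-fused human transcription factors from yeast, captured on glutathione beads, DNA-barcoded and pooled with that sample. Pools were incubated with 200 nmole of a random double-stranded 16-mer DNA library in Tris/NaCl/DTT/glycerol buffer at room temperature for 30 min, then washed, crosslinked with 0.1% formaldehyde, proximity-ligated with BsaI/T4 ligase (1 h, 37 °C), PCR-amplified and sequenced on an Illumina NextSeq500.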

Another assay addresses ETV5 (Homo sapiens, UniProt P41161 1-510). Particulars: protein: recombinant; tags: N-terminal GST; dsDNA, one strand shown. In short, it runs like this: as §1
A further assay concerns the target HSF1 (Homo sapiens, UniProt Q00613 1-529). Particulars: protein: recombinant; tags: N-terminal GST; chain copies: 3; dsDNA, one strand shown. The procedure, abridged:
as §1

The target of the next assay is T2, SPIC (Homo sapiens, UniProt Q8N5J4 1-248).
T2 sequence: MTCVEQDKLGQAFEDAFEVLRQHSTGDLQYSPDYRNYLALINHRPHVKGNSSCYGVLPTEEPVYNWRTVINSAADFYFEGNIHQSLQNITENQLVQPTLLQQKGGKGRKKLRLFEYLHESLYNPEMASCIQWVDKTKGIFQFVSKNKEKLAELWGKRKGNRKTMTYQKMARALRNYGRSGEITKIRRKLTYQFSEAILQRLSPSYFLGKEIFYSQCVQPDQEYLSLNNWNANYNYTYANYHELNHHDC
Particulars: protein: recombinant; tags: N-terminal GST; dsDNA, one strand shown. In short, it runs like this:
as §1

The next assay has as its target ELF4 (Homo sapiens, UniProt Q99607 1-663). As to conditions: protein: recombinant; tags: N-terminal GST; dsDNA, one strand shown. The procedure, abridged:
as §1

The next assay deals with T3, ELK4 (Homo sapiens, UniProt P28324-2 1-405).
T3 sequence: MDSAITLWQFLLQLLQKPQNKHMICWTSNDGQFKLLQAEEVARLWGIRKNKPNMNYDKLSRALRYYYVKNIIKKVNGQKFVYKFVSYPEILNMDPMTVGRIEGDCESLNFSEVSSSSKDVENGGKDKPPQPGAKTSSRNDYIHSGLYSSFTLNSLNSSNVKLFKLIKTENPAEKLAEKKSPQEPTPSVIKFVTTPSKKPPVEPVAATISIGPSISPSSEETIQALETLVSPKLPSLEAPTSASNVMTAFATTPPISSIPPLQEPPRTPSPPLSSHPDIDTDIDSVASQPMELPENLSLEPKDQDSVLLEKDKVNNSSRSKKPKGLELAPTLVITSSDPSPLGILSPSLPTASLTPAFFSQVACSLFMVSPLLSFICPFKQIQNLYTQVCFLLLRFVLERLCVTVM
Particulars: protein: recombinant; tags: N-terminal GST; dsDNA, one strand shown. In short, it runs like this: as §1

For a further assay, the target named is T4, ETV2 (Homo sapiens, UniProt O00321 1-342).
T4 sequence: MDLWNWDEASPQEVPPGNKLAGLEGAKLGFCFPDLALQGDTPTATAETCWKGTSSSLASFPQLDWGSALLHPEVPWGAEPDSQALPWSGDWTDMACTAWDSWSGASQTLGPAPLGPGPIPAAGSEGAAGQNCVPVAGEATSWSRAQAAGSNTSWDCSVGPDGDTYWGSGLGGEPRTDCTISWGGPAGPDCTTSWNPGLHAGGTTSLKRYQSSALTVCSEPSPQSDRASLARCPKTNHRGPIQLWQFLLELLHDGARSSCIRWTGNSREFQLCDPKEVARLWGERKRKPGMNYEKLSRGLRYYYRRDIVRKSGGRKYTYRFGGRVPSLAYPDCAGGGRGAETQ
As to conditions: protein: recombinant; tags: N-terminal GST; dsDNA, one strand shown. The procedure, abridged:
as §1

The target in the next assay is T5, ELF3 (Homo sapiens, UniProt P78545 1-371).
T5 sequence: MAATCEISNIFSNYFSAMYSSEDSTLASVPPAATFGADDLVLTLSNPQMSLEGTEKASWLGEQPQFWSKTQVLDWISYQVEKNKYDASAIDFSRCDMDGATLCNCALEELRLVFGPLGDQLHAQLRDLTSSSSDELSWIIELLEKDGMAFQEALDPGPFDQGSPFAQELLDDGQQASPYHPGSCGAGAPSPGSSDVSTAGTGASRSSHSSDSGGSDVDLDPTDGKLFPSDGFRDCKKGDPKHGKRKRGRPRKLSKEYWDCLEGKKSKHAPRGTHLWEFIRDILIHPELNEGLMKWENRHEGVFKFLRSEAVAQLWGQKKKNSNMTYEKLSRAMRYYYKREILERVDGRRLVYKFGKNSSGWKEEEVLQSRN
Particulars: protein: recombinant; tags: N-terminal GST; dsDNA, one strand shown. In short, it runs like this: as §1

The target of another assay is CRX (Homo sapiens, UniProt O43186 1-299). Particulars: protein: recombinant; tags: N-terminal GST; dsDNA, one strand shown. The procedure, abridged: as §1
Chain of CRX (O43186 whole entry): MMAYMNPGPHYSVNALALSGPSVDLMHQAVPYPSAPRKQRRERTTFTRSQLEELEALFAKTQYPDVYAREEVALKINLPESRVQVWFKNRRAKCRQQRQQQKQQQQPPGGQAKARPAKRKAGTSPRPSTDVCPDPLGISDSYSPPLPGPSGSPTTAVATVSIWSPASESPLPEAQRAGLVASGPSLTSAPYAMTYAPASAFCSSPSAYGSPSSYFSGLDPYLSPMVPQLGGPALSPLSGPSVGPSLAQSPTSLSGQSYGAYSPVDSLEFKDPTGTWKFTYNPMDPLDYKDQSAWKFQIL
For the next assay, the target named is ETV1 (Homo sapiens, UniProt P50549 1-477). As to conditions: protein: recombinant; tags: N-terminal GST; dsDNA, one strand shown. In short, it runs like this: as §1
Chain of ETV1 (P50549 whole entry): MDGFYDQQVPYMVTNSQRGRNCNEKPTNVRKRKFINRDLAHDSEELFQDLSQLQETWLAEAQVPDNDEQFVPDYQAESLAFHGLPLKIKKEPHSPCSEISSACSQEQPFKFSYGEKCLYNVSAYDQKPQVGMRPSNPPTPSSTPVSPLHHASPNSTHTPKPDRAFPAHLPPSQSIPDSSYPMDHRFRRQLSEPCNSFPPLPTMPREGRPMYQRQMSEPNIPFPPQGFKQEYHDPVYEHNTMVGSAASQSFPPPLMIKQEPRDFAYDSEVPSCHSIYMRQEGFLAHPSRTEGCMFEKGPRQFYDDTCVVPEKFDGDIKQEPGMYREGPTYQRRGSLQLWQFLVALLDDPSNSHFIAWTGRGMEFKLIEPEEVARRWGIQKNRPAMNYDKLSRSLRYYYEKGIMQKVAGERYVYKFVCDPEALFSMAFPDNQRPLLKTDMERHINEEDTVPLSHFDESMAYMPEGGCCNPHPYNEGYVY
In a further assay the target is T6, ERF (Homo sapiens, UniProt P50548 1-548).
T6 sequence: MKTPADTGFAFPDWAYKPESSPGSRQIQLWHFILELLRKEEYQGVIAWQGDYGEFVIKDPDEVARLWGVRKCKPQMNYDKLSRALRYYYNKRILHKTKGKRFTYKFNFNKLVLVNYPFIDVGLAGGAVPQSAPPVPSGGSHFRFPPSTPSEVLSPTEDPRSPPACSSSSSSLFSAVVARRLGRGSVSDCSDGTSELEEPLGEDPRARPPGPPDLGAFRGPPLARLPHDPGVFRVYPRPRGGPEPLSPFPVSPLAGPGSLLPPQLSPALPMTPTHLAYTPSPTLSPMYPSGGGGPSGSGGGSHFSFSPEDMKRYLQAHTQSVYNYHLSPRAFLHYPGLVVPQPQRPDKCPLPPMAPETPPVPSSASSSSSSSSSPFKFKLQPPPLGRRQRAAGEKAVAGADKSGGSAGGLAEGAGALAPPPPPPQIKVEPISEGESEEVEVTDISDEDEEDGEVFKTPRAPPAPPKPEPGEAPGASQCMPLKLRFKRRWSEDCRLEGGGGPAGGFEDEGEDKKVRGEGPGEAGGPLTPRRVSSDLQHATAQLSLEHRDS
As to conditions: protein: recombinant; tags: N-terminal GST; dsDNA, one strand shown. In short, it runs like this:
as §1

The target in a further assay is T7, ETV3L (Homo sapiens, UniProt Q6ZN32 1-361).
T7 sequence: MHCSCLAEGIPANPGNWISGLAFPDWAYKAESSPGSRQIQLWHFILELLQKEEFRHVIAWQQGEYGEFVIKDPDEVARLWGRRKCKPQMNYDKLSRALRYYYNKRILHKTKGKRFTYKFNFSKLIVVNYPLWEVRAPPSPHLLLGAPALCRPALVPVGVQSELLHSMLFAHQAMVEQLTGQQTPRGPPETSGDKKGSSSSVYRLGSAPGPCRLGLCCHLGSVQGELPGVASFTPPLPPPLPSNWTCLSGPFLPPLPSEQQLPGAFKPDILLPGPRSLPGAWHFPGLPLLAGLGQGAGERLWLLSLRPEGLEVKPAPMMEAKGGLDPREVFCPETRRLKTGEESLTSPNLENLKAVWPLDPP
Particulars: protein: recombinant; tags: N-terminal GST; dsDNA, one strand shown. In short, it runs like this:
as §1

In the next assay the target is T8, ETS2 (Homo sapiens, UniProt P15036 1-469).
T8 sequence: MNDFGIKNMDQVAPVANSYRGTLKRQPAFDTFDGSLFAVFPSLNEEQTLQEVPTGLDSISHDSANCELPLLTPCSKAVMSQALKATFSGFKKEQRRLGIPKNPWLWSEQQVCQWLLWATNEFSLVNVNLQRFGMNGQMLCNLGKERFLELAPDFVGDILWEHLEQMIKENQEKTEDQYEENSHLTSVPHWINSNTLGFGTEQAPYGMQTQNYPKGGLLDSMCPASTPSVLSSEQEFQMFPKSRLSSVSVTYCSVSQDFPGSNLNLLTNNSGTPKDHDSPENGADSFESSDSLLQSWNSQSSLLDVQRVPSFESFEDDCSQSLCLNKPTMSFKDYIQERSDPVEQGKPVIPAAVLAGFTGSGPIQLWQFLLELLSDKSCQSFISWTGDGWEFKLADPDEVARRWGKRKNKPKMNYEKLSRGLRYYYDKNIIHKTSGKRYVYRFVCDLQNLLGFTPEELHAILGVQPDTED
As to conditions: protein: recombinant; tags: N-terminal GST; dsDNA, one strand shown. The procedure, abridged:
as §1

The next assay deals with T9, SPDEF (Homo sapiens, UniProt O95238 1-335).
T9 sequence: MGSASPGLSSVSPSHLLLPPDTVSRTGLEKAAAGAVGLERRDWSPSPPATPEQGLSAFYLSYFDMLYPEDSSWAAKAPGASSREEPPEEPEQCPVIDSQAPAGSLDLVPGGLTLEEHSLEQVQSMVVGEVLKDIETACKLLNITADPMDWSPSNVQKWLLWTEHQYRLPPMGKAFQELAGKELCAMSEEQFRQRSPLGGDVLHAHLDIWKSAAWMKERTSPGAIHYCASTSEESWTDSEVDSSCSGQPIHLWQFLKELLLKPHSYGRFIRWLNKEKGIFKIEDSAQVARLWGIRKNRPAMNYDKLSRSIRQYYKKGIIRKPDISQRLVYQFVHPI
Particulars: protein: recombinant; tags: N-terminal GST; dsDNA, one strand shown. In short, it runs like this: as §1

In the next assay the target is T10, ETV7 (Homo sapiens, UniProt Q9Y603 1-341).
T10 sequence: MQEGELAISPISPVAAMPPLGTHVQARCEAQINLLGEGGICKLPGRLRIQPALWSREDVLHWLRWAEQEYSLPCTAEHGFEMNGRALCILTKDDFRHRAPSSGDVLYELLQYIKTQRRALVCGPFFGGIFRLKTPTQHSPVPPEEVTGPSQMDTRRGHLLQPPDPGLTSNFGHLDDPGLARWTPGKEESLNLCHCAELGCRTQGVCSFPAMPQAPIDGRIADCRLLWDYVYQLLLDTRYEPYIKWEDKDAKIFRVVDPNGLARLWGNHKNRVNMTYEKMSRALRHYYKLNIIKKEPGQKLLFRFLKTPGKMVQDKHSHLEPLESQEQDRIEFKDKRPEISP
Particulars: protein: recombinant; tags: N-terminal GST; dsDNA, one strand shown. The procedure, abridged: as §1

A further assay concerns the target T11, ELF5 (Homo sapiens, UniProt Q9UKW6-2 1-255).
T11 sequence: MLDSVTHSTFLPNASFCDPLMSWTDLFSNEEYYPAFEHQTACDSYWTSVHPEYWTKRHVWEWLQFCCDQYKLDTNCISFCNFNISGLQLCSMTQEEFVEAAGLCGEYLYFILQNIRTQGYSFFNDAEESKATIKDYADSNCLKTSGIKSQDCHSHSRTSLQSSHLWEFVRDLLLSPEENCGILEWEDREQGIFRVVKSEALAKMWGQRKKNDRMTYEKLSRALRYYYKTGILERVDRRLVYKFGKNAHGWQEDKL
Particulars: protein: recombinant; tags: N-terminal GST; dsDNA, one strand shown. The procedure, abridged:
as §1

The next assay concerns the target T12, ETV3 (Homo sapiens, UniProt P41162-2 1-143).
T12 sequence: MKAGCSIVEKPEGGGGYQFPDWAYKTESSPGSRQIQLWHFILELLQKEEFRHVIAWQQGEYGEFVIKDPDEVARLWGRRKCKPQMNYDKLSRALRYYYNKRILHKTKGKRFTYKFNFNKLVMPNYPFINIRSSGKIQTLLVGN
As to conditions: protein: recombinant; tags: N-terminal GST; dsDNA, one strand shown. In short, it runs like this:
as §1

The target in a further assay is ETV6 (Homo sapiens, UniProt P41212 1-452). Particulars: protein: recombinant; tags: N-terminal GST; dsDNA, one strand shown. In short, it runs like this: as §1
Chain of ETV6 (P41212 whole entry): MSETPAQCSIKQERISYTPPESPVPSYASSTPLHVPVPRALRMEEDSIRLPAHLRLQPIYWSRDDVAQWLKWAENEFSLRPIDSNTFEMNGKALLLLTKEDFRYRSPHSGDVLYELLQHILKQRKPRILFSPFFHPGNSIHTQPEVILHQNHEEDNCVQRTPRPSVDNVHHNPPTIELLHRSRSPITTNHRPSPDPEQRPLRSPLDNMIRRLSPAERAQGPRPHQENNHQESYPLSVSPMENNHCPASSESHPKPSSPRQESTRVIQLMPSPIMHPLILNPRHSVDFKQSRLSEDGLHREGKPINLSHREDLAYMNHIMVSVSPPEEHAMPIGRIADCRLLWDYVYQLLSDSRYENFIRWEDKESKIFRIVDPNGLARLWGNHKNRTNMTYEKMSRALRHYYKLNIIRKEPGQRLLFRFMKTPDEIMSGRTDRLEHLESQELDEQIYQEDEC

Chain of ETV5 (P41161 whole entry): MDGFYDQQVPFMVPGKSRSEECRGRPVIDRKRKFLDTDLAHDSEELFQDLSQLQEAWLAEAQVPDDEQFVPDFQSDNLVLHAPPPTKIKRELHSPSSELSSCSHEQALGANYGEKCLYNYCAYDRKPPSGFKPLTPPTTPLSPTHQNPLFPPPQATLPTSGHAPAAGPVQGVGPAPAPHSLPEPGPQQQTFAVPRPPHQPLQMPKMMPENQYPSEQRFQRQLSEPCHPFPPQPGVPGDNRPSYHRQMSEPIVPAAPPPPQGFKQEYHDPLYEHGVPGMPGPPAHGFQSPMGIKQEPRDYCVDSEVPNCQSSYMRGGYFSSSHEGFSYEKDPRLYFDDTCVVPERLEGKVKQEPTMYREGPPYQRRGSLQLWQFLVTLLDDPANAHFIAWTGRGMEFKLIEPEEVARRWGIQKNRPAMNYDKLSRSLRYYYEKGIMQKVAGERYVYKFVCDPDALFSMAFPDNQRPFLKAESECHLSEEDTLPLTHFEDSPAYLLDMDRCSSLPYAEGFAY
Chain of ELF4 (Q99607 whole entry): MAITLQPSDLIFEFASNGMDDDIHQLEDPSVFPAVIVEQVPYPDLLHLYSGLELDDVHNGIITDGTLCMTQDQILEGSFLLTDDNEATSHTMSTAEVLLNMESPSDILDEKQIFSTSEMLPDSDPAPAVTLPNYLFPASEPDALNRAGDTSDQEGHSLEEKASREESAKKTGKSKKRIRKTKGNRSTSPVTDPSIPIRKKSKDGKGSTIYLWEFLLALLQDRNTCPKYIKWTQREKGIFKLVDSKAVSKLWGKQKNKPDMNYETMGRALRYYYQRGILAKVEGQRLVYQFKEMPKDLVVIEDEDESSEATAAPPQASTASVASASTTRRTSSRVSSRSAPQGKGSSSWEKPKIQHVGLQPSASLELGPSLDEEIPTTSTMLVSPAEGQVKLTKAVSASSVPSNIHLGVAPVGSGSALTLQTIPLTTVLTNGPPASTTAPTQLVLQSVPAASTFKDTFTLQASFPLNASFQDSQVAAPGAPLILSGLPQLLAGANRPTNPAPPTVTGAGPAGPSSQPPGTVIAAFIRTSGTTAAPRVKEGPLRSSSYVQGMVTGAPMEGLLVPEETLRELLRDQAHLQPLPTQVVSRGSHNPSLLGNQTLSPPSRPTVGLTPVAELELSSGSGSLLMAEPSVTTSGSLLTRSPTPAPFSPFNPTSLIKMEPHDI
Chain of HSF1 (Q00613 whole entry): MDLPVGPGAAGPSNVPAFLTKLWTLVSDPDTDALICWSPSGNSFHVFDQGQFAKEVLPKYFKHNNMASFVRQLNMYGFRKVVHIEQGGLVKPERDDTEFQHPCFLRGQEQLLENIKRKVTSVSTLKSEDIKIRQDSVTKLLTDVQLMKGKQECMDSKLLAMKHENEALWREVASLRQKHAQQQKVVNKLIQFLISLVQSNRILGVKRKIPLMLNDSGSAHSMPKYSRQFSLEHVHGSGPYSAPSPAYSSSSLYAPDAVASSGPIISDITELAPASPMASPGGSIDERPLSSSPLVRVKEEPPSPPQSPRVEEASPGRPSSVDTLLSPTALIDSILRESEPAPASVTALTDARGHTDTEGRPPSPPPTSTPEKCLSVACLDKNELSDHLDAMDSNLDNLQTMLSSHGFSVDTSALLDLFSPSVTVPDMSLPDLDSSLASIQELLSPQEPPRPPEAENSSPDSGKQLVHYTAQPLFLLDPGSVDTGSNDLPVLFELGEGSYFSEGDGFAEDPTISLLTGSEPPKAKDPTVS

As for CAAATA, the binding signal was 1.14 fold enrichment (6-mer frequency, TF over GST control) with FEV; 1.14 fold enrichment (6-mer frequency, TF over GST control) with ETV5; 1.14 fold enrichment (6-mer frequency, TF over GST control) with HSF1; 1.09 fold enrichment (6-mer frequency, TF over GST control) with SPIC; 1.16 fold enrichment (6-mer frequency, TF over GST control) with ELF4; 1.02 fold enrichment (6-mer frequency, TF over GST control) in the assay with ELK4. The binding signal is 1.06 fold enrichment (6-mer frequency, TF over GST control) with ETV2; 1.4 fold enrichment (6-mer frequency, TF over GST control) in the assay with ELF3; 1.24 fold enrichment (6-mer frequency, TF over GST control) with CRX; 1.12 fold enrichment (6-mer frequency, TF over GST control) with ETV1; 1.23 fold enrichment (6-mer frequency, TF over GST control) with ERF; 1.1 fold enrichment (6-mer frequency, TF over GST control) with ETV3L. For the same sequence, the binding signal is 1.14 fold enrichment (6-mer frequency, TF over GST control) with ETS2; 1.09 fold enrichment (6-mer frequency, TF over GST control) in the assay with SPDEF; 1.16 fold enrichment (6-mer frequency, TF over GST control) with ETV7; 1.06 fold enrichment (6-mer frequency, TF over GST control) with ELF5; 1.1 fold enrichment (6-mer frequency, TF over GST control) in the assay with ETV3; 1.07 fold enrichment (6-mer frequency, TF over GST control) with ETV6.
